Reference: PubChem BioAssay
Several values for one entry are separate records, joined by “and”; a condition that tells them apart may be missing. Equal entries are not always repeated. The source holds several records for some structures; these can differ, active in one and inactive in another. Activity calls are given as the source filed them.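 The calls were made as follows, unless noted: active = thallium flux through the channel raised or lowered by more than 3 SD from vehicle-only wells, actives on both sides; inactive = the rest.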

Legend:
[1] = test system: Hepatitis C virus NS3 helicase; assay: HCV NS3 helicase inhibitors, primary screen, biochemical, fluorescence polarization, NIH Clinical Collection (AID 743270; call rule not given here); conditions: NS3 helicase binding to Cy5-dT15 DNA, stronger effect = higher value, concentration not given here
[2] = molecular target: Single-stranded DNA-binding protein (Escherichia coli (strain K12)) (UniProt P0AGE0); assay: E. coli SSB displacement from DNA, counter-screen for HCV NS3 helicase inhibitor project, biochemical, fluorescence polarization, NIH Clinical Collection (AID 743271; in the data active = inhibition above about 28%); conditions: stronger effect = higher value, concentration not given here
[3] = fluorescence interference in NS3h assay format, artefact control for HCV NS3 helicase inhibitor project, biochemical, NIH Clinical Collection (AID 743272; call rule not given here;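 also: HCV NS3 helicase with a Cy5 labelled single stranded DNA probe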); conditions: fluorescence interference counterscreen, stronger effect = lower value
[4] = stimulators of nuclear beta-catenin in C2C12, primary screen, imaging, WNT3A-conditioned medium, mouse C2C12, NPC library (AID 1117326; in the data active = nuclear beta-catenin stimulation mostly above about 4.2%, no sharp cut-off; inactive = mostly below about 10%); conditions: stronger effect = higher value
[5] = stimulators of insulin release from INS-1E, primary screen, cell-based, 5 mM glucose, NPC library (AID 1117329;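 active = compound raises insulin release from rat beta cells at 5 mM glucose, no numeric limit stated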); conditions: rat INS-1E insulin secretion, at 10 µM, stronger effect = higher value
[6] = growth inhibition of GSK3B-pretreated HCT116 cells – cell-based, CellTiter-Glo, 0.2 to 20 µM (AID 1117336;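 active = compounds lowering colon cancer cell viability after pretreatment blocking the GSK3B kinase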); conditions: HCT116 viability after GSK3B inhibitor, at 20 µM, stronger effect = higher value
[7] = inhibition of endothelial tube formation, primary screen, imaging, VEGF stimulated, CD31 staining, tube area, NPC library (AID 1117340;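 active = compound that reduces growth-factor-driven endothelial tube area in a mixed cell culture, no cutoff stated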); conditions: VEGF-stimulated ADSC/ECFC co-culture, at 10 µM, stronger effect = higher value
[8] = glucagon-like peptide 1 release enhancers, primary assay, NCI-H716 cell line, NPC library (AID 1117341;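 active = compound raises GLP1 secretion from the human gut endocrine cells, with no numeric limit stated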); conditions: NCI-H716 cells, at 10 µM, stronger effect = higher value
[9] = HCT116 colon cancer cell growth inhibition, primary screen, CellTiter-Glo luminescence, NPC library (AID 1117342;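 active = compounds that lower survival of HCT116 colon cancer cells in the luminescence readout, no numeric limit stated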); conditions: at 20 µM (top of the series)
[10] = CellTiter-Glo luminescent readout of SW480 viability loss, NPC library primary (AID 1117343;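 active = compounds that lower viability of the colon cancer cells in the luminescence readout, with no numeric limit stated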); conditions: CellTiter-Glo luminescence; at 20 µM (top of the series)
[11] = decreased DLD-1 cellular survival, CellTiter-Glo luminescent readout, NPC compound collection, primary HTS (AID 1117346;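 active = compounds that lower survival of DLD-1 colon cancer cells in the luminescence readout, no cutoff given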); conditions: DLD-1 viability, CellTiter-Glo luminescence; at 20 µM (top of the series)
[12] = molecular target: 6-phosphogluconate dehydrogenase, decarboxylating (Homo sapiens) (UniProt P52209); assay: 6PGD enzyme inhibitors, primary screen, biochemical, human, recombinant enzyme, NADPH absorbance (AID 1159550;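 active = at least 20% inhibition of 6-phosphogluconate dehydrogenase activity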); conditions: recombinant 6PGD, NADPH absorbance 341 nm; at 10 µM; stronger effect = higher value
Sequence of 6-phosphogluconate dehydrogenase, decarboxylating (Homo sapiens) (P52209 whole entry, looked up): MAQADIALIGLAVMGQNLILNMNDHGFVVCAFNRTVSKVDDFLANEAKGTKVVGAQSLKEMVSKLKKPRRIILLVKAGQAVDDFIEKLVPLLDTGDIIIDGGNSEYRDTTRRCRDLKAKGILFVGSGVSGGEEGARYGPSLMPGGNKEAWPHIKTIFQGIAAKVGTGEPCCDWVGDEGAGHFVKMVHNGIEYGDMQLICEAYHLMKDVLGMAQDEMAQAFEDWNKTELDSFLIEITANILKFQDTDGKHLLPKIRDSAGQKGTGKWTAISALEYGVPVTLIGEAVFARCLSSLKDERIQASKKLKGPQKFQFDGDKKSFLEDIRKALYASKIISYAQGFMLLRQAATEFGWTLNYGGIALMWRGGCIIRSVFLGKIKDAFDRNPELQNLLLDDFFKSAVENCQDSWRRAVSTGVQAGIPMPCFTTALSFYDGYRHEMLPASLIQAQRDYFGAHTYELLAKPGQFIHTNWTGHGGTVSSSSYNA

[13] = sensitizers of A549 cells to miR-34 induction, primary screen, imaging, A549 dox-inducible miR-34, nuclei and caspase counts (AID 1347080;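 active = compounds whose cell count with miR-34 switched on is under 0.7 times the count with it off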); conditions: A549 miR-34 inducible, Hoechst nuclei count, 48 h
[14] = survival rescue of mitochondrial mutant cells in low glucose, primary screen, MELAS cybrids, Rieske KO mouse fibroblasts, CellTiter-Glo (AID 1508586;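 active = mean z-score across replicates of 1.96 or higher in either the MELAS or the Rieske mutant cell line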;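 also: z relative to plate mean and SD of compound and empty wells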)
[15] = molecular target: NAD(+) hydrolase SARM1 (Homo sapiens) (UniProt Q6SZW1); assay: SARM1 TIR NADase inhibitors, cell lysate, NAD-Glo luminescence (AID 1508614;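 active = compound whose remaining NAD level is above about 45 nM, limit read from the data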;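 also: higher remaining NAD means stronger inhibition of SARM1 NADase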); conditions: SAM-TIR HEK293T lysate NADase, at 1 µM, stronger effect = higher value
Sequence of NAD(+) hydrolase SARM1 (Homo sapiens) (Q6SZW1 whole entry, looked up, the tested form may be a part): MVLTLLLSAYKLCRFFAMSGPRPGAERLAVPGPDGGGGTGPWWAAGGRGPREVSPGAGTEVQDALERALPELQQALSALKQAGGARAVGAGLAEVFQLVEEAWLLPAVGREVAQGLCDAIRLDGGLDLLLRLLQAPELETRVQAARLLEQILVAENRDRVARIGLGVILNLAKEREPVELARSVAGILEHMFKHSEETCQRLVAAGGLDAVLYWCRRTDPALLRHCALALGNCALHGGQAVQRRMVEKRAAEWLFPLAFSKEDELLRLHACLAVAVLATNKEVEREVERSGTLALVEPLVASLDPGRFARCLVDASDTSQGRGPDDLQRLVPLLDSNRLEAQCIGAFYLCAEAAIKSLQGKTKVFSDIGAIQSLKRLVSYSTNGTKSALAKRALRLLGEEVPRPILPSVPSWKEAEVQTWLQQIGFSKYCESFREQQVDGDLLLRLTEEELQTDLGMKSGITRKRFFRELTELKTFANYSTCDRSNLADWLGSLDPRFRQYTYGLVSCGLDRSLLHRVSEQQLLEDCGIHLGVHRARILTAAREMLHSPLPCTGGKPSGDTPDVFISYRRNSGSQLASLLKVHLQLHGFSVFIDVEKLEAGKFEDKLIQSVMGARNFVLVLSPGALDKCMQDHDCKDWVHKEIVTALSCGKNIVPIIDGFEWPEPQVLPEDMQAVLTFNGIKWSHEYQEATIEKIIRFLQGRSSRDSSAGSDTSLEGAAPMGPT

[16] = molecular target: Mitogen-activated protein kinase 7 (Homo sapiens) (UniProt Q13164); assay: ERK5 transactivation activators in reporter cells, primary screen, cell-based, HTS (AID 1508626;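 active = luciferase signal above three times the same-plate solvent-only control wells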;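 also: luciferase driven by Gal4-ERK5 fusion binding five Gal4 sites before minimal TATA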); conditions: HeLa Gal4-ERK5 transactivation, 18 h, at 5 µM, stronger effect = higher value
Sequence of Mitogen-activated protein kinase 7 (Homo sapiens) (Q13164 whole entry, looked up, the tested form may be a part): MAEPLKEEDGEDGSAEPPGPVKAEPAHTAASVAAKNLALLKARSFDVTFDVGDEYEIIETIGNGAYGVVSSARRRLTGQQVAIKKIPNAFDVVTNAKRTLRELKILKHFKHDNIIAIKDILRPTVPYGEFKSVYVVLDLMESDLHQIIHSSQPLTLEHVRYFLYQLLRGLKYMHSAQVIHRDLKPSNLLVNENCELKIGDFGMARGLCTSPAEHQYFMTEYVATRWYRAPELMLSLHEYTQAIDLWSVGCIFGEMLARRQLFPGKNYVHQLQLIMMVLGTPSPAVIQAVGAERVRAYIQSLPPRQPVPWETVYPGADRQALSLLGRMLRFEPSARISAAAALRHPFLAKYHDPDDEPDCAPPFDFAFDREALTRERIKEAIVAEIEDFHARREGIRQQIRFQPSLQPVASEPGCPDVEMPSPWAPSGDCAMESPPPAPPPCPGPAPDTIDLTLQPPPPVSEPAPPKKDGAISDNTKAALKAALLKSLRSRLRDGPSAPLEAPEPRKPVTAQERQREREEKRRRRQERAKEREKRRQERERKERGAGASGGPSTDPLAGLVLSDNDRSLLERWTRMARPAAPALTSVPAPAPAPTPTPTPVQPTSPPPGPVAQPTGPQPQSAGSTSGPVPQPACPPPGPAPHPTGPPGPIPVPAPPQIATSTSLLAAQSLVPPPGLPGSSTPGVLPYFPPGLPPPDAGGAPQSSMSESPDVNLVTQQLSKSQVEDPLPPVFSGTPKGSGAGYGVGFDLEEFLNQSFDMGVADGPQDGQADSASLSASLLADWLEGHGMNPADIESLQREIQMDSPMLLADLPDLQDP

F380Y = assay: modulators of BK channel variants, profiling panel, selectivity assay, cell-based, U2OS BacMam, thallium flux, beta subunits (AID 1259406); conditions: at 30 µM;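 also: initial slope of Thallos dye fluorescence rise after thallium is added; log ratio against the mean of 0.3% DMSO vehicle wells on the same plate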
F380Y/beta2Delta = assay: as above; conditions: at 30 µM
[17] = molecular target: Calcium-activated potassium channel subunit alpha-1 (Homo sapiens) + Leucine-rich repeat-containing protein 26 (Homo sapiens) (UniProt Q12791+Q2I0M4); assay: as above; conditions: F380Y/Slo1WT/gamma1, at 30 µM
Sequence of Calcium-activated potassium channel subunit alpha-1 (Homo sapiens) + Leucine-rich repeat-containing protein 26 (Homo sapiens) (Q2I0M4 whole entry, looked up, one chain of several): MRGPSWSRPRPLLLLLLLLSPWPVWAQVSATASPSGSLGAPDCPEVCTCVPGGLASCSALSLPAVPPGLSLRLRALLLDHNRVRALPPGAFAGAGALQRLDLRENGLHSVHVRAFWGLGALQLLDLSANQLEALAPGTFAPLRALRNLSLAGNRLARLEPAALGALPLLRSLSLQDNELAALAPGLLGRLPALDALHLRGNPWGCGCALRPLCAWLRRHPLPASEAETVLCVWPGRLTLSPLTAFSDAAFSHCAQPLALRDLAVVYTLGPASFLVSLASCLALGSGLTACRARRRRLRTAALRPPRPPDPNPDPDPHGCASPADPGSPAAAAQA

[18] = differential killing of epithelial or mesenchymal cells, primary screen, imaging, PC-3E GFP, TEM4-18 mCherry, co-culture (AID 1345086;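 active = compounds killing one labelled cell type while sparing the other, by normalised counts and ratio limits, not self-fluorescent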;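 as to all read-outs here: cells exposed to compound for 72 h before imaging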;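 as to red/green cell ratio (normalised): normalised mesenchymal count divided by normalised epithelial count so high means epithelial killing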); conditions: imaging cell counts, at 1 µM; for red/green cell ratio (normalised): actives lie on both sides, counts scaled to control wells, 1 = unselective
[19] = stronger effect = lower value, cell number ratio, induced over uninduced
[20] = measured here: relative caspase fold change +Dox/-Dox
[21] = measured here: total cells with miR-34 induction, stronger effect = lower value
[22] = measured here: total cells without miR-34 induction
[23] = MELAS cybrid survival, CellTiter-Glo 48 h, stronger effect = higher value
[24] = Rieske KO mouse fibroblast survival, CellTiter-Glo 72 h
[25] = measured here: epithelial PC-3E GFP cell survival
[26] = measured here: mesenchymal TEM4-18 mCherry cell survival

SMILES: CCC(=O)O[C@]1(C(=O)CCl)[C@@H](C)C[C@H]2[C@@H]3CCC4=CC(=O)C=C[C@]4(C)[C@@]3(F)[C@@H](O)C[C@@]21C
- inhibition [1]: 4.09% (inactive)
- inhibition [2]: 2.57% (inactive)
- fluorescence ratio [3]: 0.96 (inactive)
- nuclear beta-catenin stimulation ([4]; at 10 µM): 4.4% (inactive)
- nuclear beta-catenin stimulation ([4]; stimulation, at 2 µM): 3.8%
- insulin secretion stimulation [5]: 8.3% (inactive)
- viability decrease [6]: -89.8% (inactive)
- tube area decrease [7]: 9.1% (inactive)
- GLP1 secretion stimulation [8]: 2.1% (inactive)
- inhibition of viability [9]: 2.9% (inactive)
- viability decrease (inhibition) [10]: 41% (inactive)
- viability decrease (inhibition) [11]: 15.6% (inactive)
- inhibition [12]: 3.17% (inactive)
- fold change [13, 19]: 1.05 (inactive) and 0.839 (inactive)
- fold change [13, 20]: 2.64 and 1.67
- cell count [13, 21]: 6300 and 6140
- cell count [13, 22]: 6030 and 7320
- z-score [14, 23]: 0.507 (inactive) and -0.252 (inactive)
- z-score [14, 24]: 1.67 and 0.844
- remaining NAD [15]: 10 nM (inactive)
- luciferase signal [16]: 84 AU (inactive)
- log fold change Tl+ flux (F380Y): 0.112 (active)
- log fold change Tl+ flux (F380Y/beta2Delta): 0.293 (active)
- log fold change Tl+ flux [17]: 0.157 (active)

SMILES: CCN(CC)C(=S)SSC(=S)N(CC)CC
- inhibition [1]: -1.19% (inactive)
- inhibition [2]: -1.64% (inactive)
- fluorescence ratio [3]: 0.99 (inactive)
- nuclear beta-catenin stimulation ([4]; at 10 µM): 5.4% (inactive)
- nuclear beta-catenin stimulation ([4]; stimulation, at 2 µM): 2.3%
- insulin secretion stimulation [5]: 4.8% (inactive)
- viability decrease [6]: 9.9% (inactive)
- tube area decrease [7]: 35.6% (inactive)
- GLP1 secretion stimulation [8]: 6.3% (inactive)
- inhibition of viability [9]: 18.6% (inactive)
- viability decrease (inhibition) [10]: 39.4% (inactive)
- viability decrease (inhibition) [11]: 30.8% (inactive)
- inhibition [12]: 1.47% (inactive)
- red/green cell ratio (normalised) [18]: 0.63 (inactive)
- normalised cell number [18, 25]: 0.27
- normalised cell number [18, 26]: 0.17
- z-score [14, 23]: -0.351 (inactive) and 0.325 and -1.17
- z-score [14, 24]: -4.19 and 10.8 and 3.81
- remaining NAD [15]: 10 nM (inactive)
- luciferase signal [16]: 16 AU (inactive)
- log fold change Tl+ flux (F380Y): -0.0143 (inactive)
- log fold change Tl+ flux (F380Y/beta2Delta): 0.0251 (inactive)
- log fold change Tl+ flux [17]: 0.093 (active)

SMILES: C[C@@H]1CC(=O)NN=C1c1ccc(NN=C(C#N)C#N)cc1
- nuclear beta-catenin stimulation ([4]; at 10 µM): 7.5% (inactive) and 2.8% (inactive)
- nuclear beta-catenin stimulation ([4]; stimulation, at 2 µM): 0% and -0.4%
- insulin secretion stimulation [5]: -2.9% (inactive) and -1.5% (inactive)
- viability decrease [6]: -8.85% (inactive) and 2.3% (inactive)
- tube area decrease [7]: 41.6% (active) and 22.4% (inactive)
- GLP1 secretion stimulation [8]: 1.1% (inactive) and -7% (inactive)
- inhibition of viability [9]: -20.6% (inactive) and 6.9% (inactive)
- viability decrease (inhibition) [10]: 30.7% (inactive) and -5.7% (inactive)
- viability decrease (inhibition) [11]: 12.6% (inactive) and 21.9% (inactive)
- red/green cell ratio (normalised) [18]: 1.17 (inactive)
- normalised cell number [18, 25]: 1.03
- normalised cell number [18, 26]: 1.21
- fold change [13, 19]: 0.967 (inactive)
- fold change [13, 20]: 0.752
- cell count [13, 21]: 8720
- cell count [13, 22]: 9020
- remaining NAD [15]: 10 nM (inactive)

SMILES: COc1ccccc1N1CCN(CCCNc2cc(=O)n(C)c(=O)n2C)CC1
- inhibition [1]: -2.77% (inactive)
- inhibition [2]: -1.64% (inactive)
- fluorescence ratio [3]: 0.96 (inactive)
- nuclear beta-catenin stimulation ([4]; at 10 µM): 4.3% (inactive)
- nuclear beta-catenin stimulation ([4]; stimulation, at 2 µM): 0.2%
- insulin secretion stimulation [5]: 1.1% (inactive)
- viability decrease [6]: 1.1% (inactive)
- tube area decrease [7]: 1% (inactive)
- GLP1 secretion stimulation [8]: -0.1% (inactive)
- inhibition of viability [9]: 10.8% (inactive)
- viability decrease (inhibition) [10]: -11.2% (inactive)
- viability decrease (inhibition) [11]: -9.9% (inactive)
- inhibition [12]: -3.41% (inactive)
- red/green cell ratio (normalised) [18]: 1.12 (inactive)
- normalised cell number [18, 25]: 0.91
- normalised cell number [18, 26]: 1.01
- z-score [14, 23]: -0.289 (inactive) and 0.285 (inactive)
- z-score [14, 24]: 0.041 and 0.0737
- remaining NAD [15]: 10 nM (inactive)
- luciferase signal [16]: 40 AU (inactive)
- log fold change Tl+ flux (F380Y): -0.0416 (inactive)
- log fold change Tl+ flux (F380Y/beta2Delta): -0.00368 (inactive)
- log fold change Tl+ flux [17]: -0.00786 (inactive)

SMILES: C[C@@H](O)[C@H]1C(=O)N2C(C(=O)O)=C(S[C@@H]3CN[C@H](C(=O)N(C)C)C3)[C@H](C)[C@H]12
- inhibition [1]: 2.77% (inactive)
- inhibition [2]: -0.87% (inactive)
- fluorescence ratio [3]: 0.99 (inactive)
- nuclear beta-catenin stimulation ([4]; at 10 µM): -1.7% (inactive) and -0.1% (inactive)
- nuclear beta-catenin stimulation ([4]; stimulation, at 2 µM): 1% and 0.5%
- insulin secretion stimulation [5]: 1.9% (inactive) and 2% (inactive)
- viability decrease [6]: -24.1% (inactive) and -19.8% (inactive)
- tube area decrease [7]: -3.2% (inactive) and 11.7% (inactive)
- GLP1 secretion stimulation [8]: -1.2% (inactive) and -6.2% (inactive)
- inhibition of viability [9]: 3.6% (inactive) and 6.7% (inactive)
- viability decrease (inhibition) [10]: 9.5% (inactive) and 15.1% (inactive)
- viability decrease (inhibition) [11]: -2.2% (inactive) and -3.6% (inactive)
- fold change [13, 19]: 0.969 (inactive) and 0.909 (inactive)
- fold change [13, 20]: 0.61 and 1.16
- cell count [13, 21]: 9470 and 9550
- cell count [13, 22]: 9770 and 10500
- z-score [14, 23]: 0.815 (inactive) and 0.0614 (inactive)
- z-score [14, 24]: 1.23 and -0.866
- remaining NAD [15]: 10 nM (inactive)
- log fold change Tl+ flux (F380Y): 0.000985 (inactive)
- log fold change Tl+ flux (F380Y/beta2Delta): -0.00534 (inactive)
- log fold change Tl+ flux [17]: -0.0284 (inactive)

SMILES: COc1ccc2c(c1)c(CC(=O)O)c(C)n2C(=O)c1ccc(Cl)cc1
- inhibition [1]: -3.56% (inactive)
- inhibition [2]: -2.41% (inactive)
- fluorescence ratio [3]: 1.01 (inactive)
- nuclear beta-catenin stimulation ([4]; at 10 µM): 0.6% (inactive)
- nuclear beta-catenin stimulation ([4]; stimulation, at 2 µM): 1%
- insulin secretion stimulation [5]: -1% (inactive)
- viability decrease [6]: -52.1% (inactive)
- tube area decrease [7]: -10.5% (inactive)
- GLP1 secretion stimulation [8]: 1.6% (inactive)
- inhibition of viability [9]: 0.43% (inactive)
- viability decrease (inhibition) [10]: 10.6% (inactive)
- viability decrease (inhibition) [11]: 3.4% (inactive)
- inhibition [12]: -5.45% (inactive)
- red/green cell ratio (normalised) [18]: 1.02 (inactive)
- normalised cell number [18, 25]: 0.91
- normalised cell number [18, 26]: 0.93
- z-score [14, 23]: -0.268 (inactive) and 0.659 (inactive) and 0.23 (inactive)
- z-score [14, 24]: -0.036 and -0.235 and -0.118
- remaining NAD [15]: 10 nM (inactive)
- luciferase signal [16]: 36 AU (inactive)
- log fold change Tl+ flux (F380Y): 0.0847 (inactive)
- log fold change Tl+ flux (F380Y/beta2Delta): 0.11 (active)
- log fold change Tl+ flux [17]: 0.0683 (inactive)
